system: P. falciparum NF54-pfs16-GFP late (IV-V) stage gametocytes; assay: relative % inhibition of viable gametocyte number; higher = more gametocytocidal; conditions: 0.5 µM; stage: late (IV-V) gametocyte; incubation 72 h
How it was run: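 In 384-well poly-D-lysine imaging plates, NF54 pfs16-GFP gametocytes (magnet-isolated, early I/IIa on day 2 or late on day 8; 10% parasitaemia, 0.1% haematocrit) received compound in duplicate at 5 or 0.5 µM. Plates stood 72 h at 37°C in 5% CO2 and 5% O2, then overnight with MitoTracker Red before confocal imaging, where elongated GFP objects with MitoTracker signal above cut-off counted as viable. Relative inhibition was calculated against vehicle and positive-control wells on the same plate.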

Row | SMILES | relative % inhibition [%]
1 | COc1ccccc1N=C1C(=O)c2ccccc2C(O)=C1N1CCCCC1 | -11.2
2 | c1ccc2c(NCCc3c[nH]c4ccccc34)c3ccccc3nc2c1 | -14.3
3 | O=C(CCl)NCCOc1ccc(Cl)cc1Cl | 8.06

same assay, conditions: 5 µM; stage: late (IV-V) gametocyte; incubation 72 h

Row | SMILES | relative % inhibition [%]
4 | c1ccc(C2=Nc3ccccc3N=C(c3ccccc3)c3ccccc32)cc1 | 47.2
5 | CC(C)OCc1cc(CN2CCN(c3cccc(Cl)c3)CC2)c(O)c2ncccc12 | 98.4
6 | COc1ccc2nc(C)cc(Nc3ccccc3O)c2c1 | 18.4
7 | CCOC(=O)c1cnc2ccc(OC)cc2c1NCc1ccccc1 | 2.07
8 | CCc1ccc(Nc2cc(C)nc3nc(C)nn23)cc1 | 16.9
9 | CCn1nc(-c2ccc(C(=O)OC)cc2)nc2c(=O)n(C)c(=O)nc1-2 | 76.7
10 | Brc1ccc(Nc2nc3ccccc3nc2Nc2ccc(Br)cc2)cc1 | 102
11 | CC(C)CNC(=O)c1c(N)n(CCc2ccccc2F)c2nc3ccccc3nc12 | 8.27
12 | CC1=C(CC(=O)c2cccc([N+](=O)[O-])c2)C(=O)c2ccccc2C1=O | 54.1
13 | COc1cccc(C(=O)NC(c2ccc(C)cc2)c2cc(Cl)c3cccnc3c2O)c1 (configuration not stated) | 65.2
14 | COc1cccc(Nc2nc(NCCO)c3ccccc3n2)c1 | 50.8
15 | CCOc1ccc(C=Cc2nc(=O)c3ccccc3o2)cc1 | 21.6
16 | CCC(C)NCC(O)(c1ccc(Cl)cc1)c1ccc(Cl)cc1 (configuration not stated) | 58.3
17 | COc1ccc(OC)c(C2C3=C(CC(C)(C)CC3=O)N(c3ccc(Cl)c(Cl)c3)C3=C2C(=O)CC(C)(C)C3)c1 | 79.2
18 | O=C(Nc1cccc(C(F)(F)F)c1)c1cc(Cl)ccc1O | 30.1
19 | CN(C)c1ccc(C(O)(c2ccc(N(C)C)cc2)c2ccc(N(C)C)cc2)cc1 | 103
20 | Nc1ccc(-c2nc3cc(Cc4ccc5[nH]c(-c6ccc(N)cc6)nc5c4)ccc3[nH]2)cc1 | 85.1
21 | CCC(c1ccccc1)c1nn2c(-c3cccs3)nnc2s1 (configuration not stated) | 12.4
22 | CCOC(=O)c1cnc2c(C)cccc2c1Nc1ccc(C(C)=O)cc1 | -0.973
23 | Cc1cc(NCCN2CCCCC2)c2ccc3ccccc3c2n1 | 36.7

Row | SMILES | relative % inhibition [%]
24 | O=C(NC1CCN(Cc2ccccc2)CC1)c1cc(C(=O)NC2CCN(Cc3ccccc3)CC2)cc(C(=O)NC2CCN(Cc3ccccc3)CC2)c1 | 31.9
25 | Cc1ccc(C(=O)c2oc3ccc4c(C)cc(=O)oc4c3c2C)cc1 | 12
26 | CCCCC(O)(c1ccc(Cl)cc1)C(CN1CCOCC1)c1ccc(Cl)cc1 (configuration not stated) | 40.8
27 | Cn1c(=O)n(C)c2cc(CNCCNc3ccnc4cc(Cl)ccc34)ccc21 | 90.2
28 | CCOC(=O)c1cnc2c(C)cc(C)cc2c1Nc1ccc(OC)c(OC)c1 | 3.59
29 | CCOc1ccccc1CN1CCc2nc3cc(C(C)(C)C)nn3c(O)c2C1 | 76.6
30 | Cc1ccc2nc(C)cc(Nc3cccc(C(F)(F)F)c3)c2c1 | 19.3
31 | OCCNc1nc(Nc2ccc(Cl)c(Cl)c2)nc2ccccc12 | 52.3
32 | O=C(Nc1ccc(Cl)c(Cl)c1)Nc1ccc(Cl)c(Cl)c1 | 48.8
33 | COc1ccc(CCN2CCC(CN(C)Cc3cnn(-c4ccccc4)c3)CC2)cc1 | -5.77
34 | CCOc1cc(Cl)c(C(C)NC(=O)c2ccccc2)cc1OCC (configuration not stated) | 38.7
35 | CCCCCCOC(=O)C1=C(C)NC(=O)NC1c1ccccc1F (configuration not stated) | 3.92
36 | O=c1nc(C=Cc2ccc(Br)cc2)oc2ccccc12 | 101
37 | COc1ccc2sc(N(Cc3cccnc3)C(=O)c3ccc(C#N)cc3)nc2c1 | 8.48
38 | CCOC(=O)c1cn(CC)c2cc(N3CCCCC3)c(F)cc2c1=O | 93.5
39 | OC(Cn1nnc2ccccc21)Cn1c2ccc(Br)cc2c2cc(Br)ccc21 (configuration not stated) | 43.4
40 | COc1ccccc1N=C1C(=O)c2ccccc2C(O)=C1N1CCCCC1 | 10.5
41 | c1ccc2c(NCCc3c[nH]c4ccccc34)c3ccccc3nc2c1 | 29.7
42 | O=C(CCl)NCCOc1ccc(Cl)cc1Cl | 5.3

— the supplement of paper PMC3842684
